PubChem BioAssay

molecular target: Concanavalin-A (Canavalia ensiformis) (UniProt P02866); assay: ConA small-molecule binders, primary screen, artefact control for SMM control protein annotation, biochemical, small-molecule microarray, Alexa647 label, 635 nm (AID 1127); details: ConA-A647 binding fluorescence, higher = more signal;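 further: z combines 667 nm emission intensity with signal-to-noise across three replicate slides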
Sequence (P02866 whole entry, looked up): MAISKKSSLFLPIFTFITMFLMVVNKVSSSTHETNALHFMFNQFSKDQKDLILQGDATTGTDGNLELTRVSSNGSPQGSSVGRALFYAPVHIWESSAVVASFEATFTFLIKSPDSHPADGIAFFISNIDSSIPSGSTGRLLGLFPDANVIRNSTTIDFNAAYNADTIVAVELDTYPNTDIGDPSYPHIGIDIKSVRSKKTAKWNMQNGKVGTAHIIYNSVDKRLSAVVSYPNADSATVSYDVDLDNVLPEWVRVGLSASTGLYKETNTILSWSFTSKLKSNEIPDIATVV

SMILES	composite z-score
CCCN1C(=O)[C@@]2(Cc3ccccc3)N=C(c3ccc(OCCCO)cc3)O[C@H]2c2ccccc21	0.96
O=C1c2ccccc2[C@](Cc2ccccc2I)(C(=O)NCC(F)(F)F)[C@H](c2ccc(CO)cc2)N1Cc1ccccc1	1.11
COc1ccc([Si](C)(C)[C@@H]2[C@@H](CC(=O)N(CCO)Cc3ccccc3)O[C@]3(C(=O)N(C)c4c(Br)cc(C)cc43)[C@H]2C)cc1	-0.126
CCOC(=O)C[C@H]1[C@H](OC(=O)Cc2ccc3c(c2)OCO3)[C@@H](NC(=O)c2ccccc2)c2cc(OCCCO)ccc2N1C(=O)c1ccc2ccccc2n1	1.1
COC(=O)[C@]1(Cc2ccccc2CN=[N+]=[N-])N=C(c2ccc(OCCCO)cc2)O[C@@H]1c1ccccc1	0.694
CN(C)CCCC[C@@H]1NC(=O)[C@H]2C[C@@H](C(=O)NCCCCCCNC(=O)CS)[C@@H](c3ccc(O)cc3)N2C1=O	-0.263
O=C(O)[C@]1(CCS(=O)(=O)c2ccccc2)N=C(c2ccc(OCCCO)cc2)O[C@@H]1c1ccccc1	-0.251
C=CCC(OC(C)=O)[C@@H]1[C@@H](N(Cc2cccc3ccccc23)C(=O)c2ccc(C)cc2)c2cc(OCCCO)ccc2N1C(=O)c1ccc2ccccc2c1 (stereo partly drawn)	-0.525
